# Only some compounds are listed: those with a hit (about 12% of all), similar ones and a draw of the others.
# FMDV inh – foot and mouth disease virus antiviral activity. Potency, µM (top dose mostly 57.9 µM), for inactives: top-dose activity change, negative = inhibition, actives largely listed as inhibitors. 1.2% of 410,000 active. AID 1159524. FMDV antiviral cell-based qHTS; calls by dose curve; tested in HEK293T cells; note: read-out not given here; potency is the fitted concentration of half-maximal effect; % is set by controls: 0 for no effect and ±100 for the full control effect; nearly all actives have a fitted effect of over 45% in size
# Sm TGR inh – S. mansoni TGR enzyme inhibition. Q962Y6. purified TGR, DTNB reduction, TNB absorbance 405 nm. Potency, µM (doses to about 114 µM), for inactives: top-dose activity change, negative = inhibition, most hits filed as inhibitors. 3% of 360,000 active; active = well fitted inhibition curve with a large enough effect; inconclusive = small, poorly fitted or top-dose-only effect; inactive = no such curve, though single readings can be large or run the other way; note: potency is the fitted concentration of half-maximal effect; % is set by controls: 0 for no effect and ±100 for the full control effect; nearly all actives have a fitted effect of over 60% in size
#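 Kinetic colorimetric format: TGR-catalysed, NADPH-driven DTNB reduction monitored via TNB absorbance. Enzyme dispensed at 20 nM; compound exposure 15 min at room temperature before reaction start.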
# Shiga inhibitor – Shiga toxin inhibition. inhibition, % at 38.7 µM. Vero cells, Shiga toxin protein synthesis inhibition reporter. 9.2% of 290,000 active; in the data active = inhibition mostly above about 28%, no sharp cut-off; inactive = mostly below about 43%; note: 0% is about no effect
# CHX counter – affects cycloheximide protein synthesis inhibition readout, counter-screen; cell reporter, cycloheximide protein synthesis inhibition counterscreen; max response, %; 12% of 300,000 active; AID 2314; in the data active = max response mostly above about 13%, no sharp cut-off; inactive = mostly below about 14%; note: read at 38.3 µM for the half of the compounds with a filed dose; 0% is about no effect
# Starred values were filed as active, the others as inactive; ? = inconclusive; . = no result shown; + = active, no number.
SMILES,FMDV inh,Sm TGR inh,Shiga inhibitor,CHX counter
COCCNC(=O)c1[nH]c2cc(C)ccc2c1Sc1ccc(Cl)cc1,8%,2%,.,.
CCOC(=O)c1sc(=NC(=O)CCSc2ccccc2)n(C)c1C,71%,0%,17,17*
COCCN1Cc2cccc(C(=O)Nc3ccc(-c4nc5ccccc5[nH]4)cc3)c2C1=O,2%,1%,12,11*
O=C1CC(C(=O)N2CCC3(CC2)OCCO3)CN1CCc1ccccc1 (configuration not stated),-4%,0%,-14,-2
O=C(CCCN1C(=O)/C(=C\c2cccs2)SC1=S)Nc1ccc(O)cc1C(=O)O,-23%,-2%,-12,-8
O=C(NCCS(=O)(=O)N1CCN(c2ccc(F)cc2)CC1)c1cccc(C(F)(F)F)c1,0%,7%,.,.
Cc1cc(Cl)ccc1NC(=O)CS(=O)(=O)c1cccc2nsnc12,-3%,-16%,.,.
COC(=O)c1ccc(OC(=O)N2CCOCC2)cc1,7%,3%,.,-2
CCN1C(=O)c2ccc(C(=O)Nc3ncc(C)s3)cc2C1=O,-45%,2%,56*,51*
C=CCn1c(-c2ccc(Cl)cc2)c[nH]c1=S,7%,5%,-4,-1
COC(=O)CCCC1=CC2=CC(=O)C(C)(OC(=O)C3CCCC3)C(=O)C2=CO1 (configuration not stated),-20%,0%,-4,-5
C/C(=C\C(=O)O)C(=O)Nc1nccs1,-8%,3%,-6,-3
COc1cc2ccccc2cc1C(=O)N/N=C/c1ccc2c(c1)OCO2,-15%,4%,7,4
Cc1ccc(NC(=O)C2CC2C)c(Cl)c1 (configuration not stated),40%,-1%,62,30*
COc1cccc(-c2nn(-c3ccc(F)cc3)cc2C(=O)NCC2CCCO2)c1 (configuration not stated),4%,-3%,.,.
COc1ccc(NC(=O)COC(=O)c2ccc3c(c2)OCO3)c(OC)c1,-18%,.,.,.
COC(=O)c1ccc(-c2ccc(/C=N/NC(=O)Cc3nnc(N)s3)o2)cc1,-6%,-20%,39,24*
O=C(Nc1cccc(S(=O)(=O)N2CCOCC2)c1)c1ccc2ccccc2n1,-7%,10%,34,30*
O=C(Nc1ccc(F)cc1)c1cc2cc(Cl)ccc2[nH]1,34%,-7%,32*,16*
O=C(c1cccs1)c1coc2ccc(O)c(CN(CCO)CCO)c12,58%,-30%,63*,17*
O=C(C1=C[C@@H](c2ccc(C(F)(F)F)cc2)C[C@@H](OCCCCO)O1)N1CCN(Cc2ccccc2)CC1,?,?,-10,-2
Cc1cc(C)c(NC(=O)C2C3/C=C\CCCCC32)c(C)c1 (configuration not stated),24%,4%,-13,1
Cc1oc(-c2cccc(NC(=O)C3CCCN(C)C3)c2)nc1CNC(=O)c1coc2c1C(=O)CCC2 (configuration not stated),-3%,.,.,.
Cc1ccc(SCC(=O)Nc2cccc(C)c2)cc1,45%,-6%,24,19*
CN(C)c1cccc(C(=O)Nc2ccc3nc4n(c(=O)c3c2)CCCCC4)c1,0%,2%,53*,24*
SMILES,FMDV inh,Sm TGR inh,Shiga inhibitor,CHX counter
COc1ccccc1C(=O)NNC(=O)c1ccc(O)cc1,7%,.,.,.
COc1ccc(OC)c(S(=O)(=O)ON2C(=O)c3ccccc3C2=O)c1,?,0.63µM*,6,8
Cc1ccc(C(=O)OCC(=O)N2CCCC2)cc1,30%,-12%,47*,43*
O=C(Nc1nc(-c2ccccn2)cs1)c1ccccc1-n1cnnn1,-9%,4%,6,10*
COc1cc(OC)cc(C(=O)NCC(=O)OCc2nc3ccccc3s2)c1,49%,-2%,113*,36*
CC(C)c1ccc2c(c1)C(c1cccs1)=NNC(c1ccncc1)=N2,10%,29%,76*,22*
O=C(NC1CCCCC1)c1ccc(Cn2cc(Br)cn2)o1,-2%,45µM*,-10,1
CCc1ccc(OCc2nnc(SCC(=O)NC3CCCCC3)o2)cc1,47%,0%,47*,20
COc1ccc(/C=N/NC(=O)c2[nH]ncc2Br)c(OC)c1,.,-20%,68*,38*
CC(C)(CO)CNC(=O)CCc1nnc(CCCc2ccccc2)o1,40%,0%,36,22*
Cc1cccc(N=C2NN=C(c3ccc4c(c3)OCCO4)CS2)c1,4%,-1%,93*,27*
Oc1c(Cl)cc(Cl)cc1C=Nc1ccccc1N1CCCC1,.,16µM*,3,9
COc1ccc(N2CC(NC(=O)c3cc4ccccc4o3)CC2=O)cc1 (configuration not stated),-21%,-7%,.,.
Cn1c(-c2ccccc2)cnc1N,39%,4%,35,29*
COc1ccc(N2CCN(c3ncnc4c3cnn4-c3ccc(C)c(Cl)c3)CC2)cc1,-1%,4%,.,.
c1ccc(-n2ncc3c2ncn2cnnc32)cc1,12%,-9%,31,-2
Cc1ccccc1NC(=O)c1ccc2c(c1)N(C)CCS2,44%,10%,32*,28*
O=C(Nc1ccc(C(F)(F)F)cc1)c1cnc(N2CCN(c3ccccn3)CC2)c2ccccc12,7.1µM*,3%,-2,9
Cc1cccc(CCNc2ncnc3onc(-c4ccc(Cl)cc4)c23)c1,?,-4%,.,.
CCOC(=O)c1nn(-c2ccc3c(c2)OCCO3)cc1O,-34%,-4%,84*,40*
COc1ccc(C(=O)N(CC(=O)Nc2sc(C)c(C)c2C(N)=O)C2CCCC2)cc1,-30%,-16%,33,23*
CCOC(=O)[C@H]1[C@H]2COc3ccc(Cl)cc3[C@@H]2N2C(=O)CN(Cc3ccco3)C(=O)[C@@]12C,-10%,16µM*,.,.
CCCC1([C@H](O)C/C=C/[C@H]2[C@H](O)CC(=O)[C@@H]2CCCCCCC(=O)OC)CCC1,.,.,-5,-3
CC(=O)N[C@H]1CSSC[C@@H](C(=O)N2CCC[C@H]2C(=O)N2CCC[C@H]2C(=O)N[C@@H](CCCCN)C(=O)N[C@@H](CC(=O)O)C(N)=O)NC(=O)CNC(=O)[C@H](Cc2c[nH]c3ccccc23)NC(=O)[C@H](CCCNC(=N)N)NC(=O)[C@@H](Cc2ccc(Cl)c(Cl)c2)NC(=O)[C@H](Cc2cnc[nH]2)NC(=O)[C@H](CCC(=O)O)NC1=O,.,.,-9,-7
Cc1cccc(-c2nc(=S)c3c(n2Cc2ccco2)CCCC3)c1,-2%,20µM*,13,13
SMILES,FMDV inh,Sm TGR inh,Shiga inhibitor,CHX counter
COc1cc(NC(=O)c2ccc(NC(=O)N3CCSc4ncccc43)cc2)cc(OC)c1,?,-1%,.,.
COc1ccc(OC)c(C2C(C(=O)Nc3ccc(C)cc3)=C(C)Nc3nnnn32)c1 (configuration not stated),-1%,4%,.,.
O=C(NNC(=S)NCc1ccc(Cl)cc1)c1ccc(Br)o1,-4%,.,32,9
CC(Oc1ccc(Br)cc1)C(=O)Nc1nc(-c2ccccn2)cs1 (configuration not stated),40µM*,0%,6,-3
NCCc1ccc(O)c(O)c1,-16%,14µM*,9,-1
O=C(C1=C(c2ccccc2)C(=O)c2ccccc2C1=O)c1ccccc1,10µM*,11%,34,20

# Screening data from PubChem BioAssay.
